Measured values taken from article PMC5913336, “True equilibrium measurement of transcription factor-DNA binding affinities using automated polarization microscopy”.

Each sequence was assayed against Kr (Drosophila melanogaster, UniProt P07247 220-332) (assay: FP; 20 mM Tris-acetate pH 7.0, 50 "nM" NaCl as printed (probably mM), 0.01% Tween 20, 0.1 mM DTT; conventional titration). Conditions: tags: N-GST (pGEX-6P-1, kept); dsDNA, one strand shown.
Sequence of Kr (P07247 220-332): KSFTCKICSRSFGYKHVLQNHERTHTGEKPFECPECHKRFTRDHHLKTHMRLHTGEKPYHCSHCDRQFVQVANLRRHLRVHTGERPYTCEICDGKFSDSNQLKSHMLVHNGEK

Sequence	binding signal	Kd [nM]
TTGAGGAATTA	2.59 Kd / Kd of best base at the position	–
TTGTGGGATTA	3.61 Kd / Kd of best base at the position	–
TTGAGGGATTT	1.61 Kd / Kd of best base at the position	–
TTGAGGGAGTA	2.01 Kd / Kd of best base at the position	–
TTGAAGGATTA	1.22 Kd / Kd of best base at the position	–
CTGAGGGATTA	1.7 Kd / Kd of best base at the position	–
TTGAGGGATTC	2.58 Kd / Kd of best base at the position	–
TTGAGGGATTG	1.33 Kd / Kd of best base at the position	–
ATGAGGGATTA	1.06 Kd / Kd of best base at the position	–
TTCAGGGATTA	4.61 Kd / Kd of best base at the position	–
TTAAGGGATTA	1.14 Kd / Kd of best base at the position	–
TTGAGGGATGA	1.78 Kd / Kd of best base at the position	–
TTGAGGGCTTA	2.19 Kd / Kd of best base at the position	–
TTGAGGTATTA	13.8 Kd / Kd of best base at the position	–
TCGAGGGATTA	1.5 Kd / Kd of best base at the position	–
TGGAGGGATTA	1.3 Kd / Kd of best base at the position	–
GTGAGGGATTA	1.3 Kd / Kd of best base at the position	–

Sequence	binding signal	Kd [nM]
TTGAGGGATCA	4.06 Kd / Kd of best base at the position	–
TTGAGCGATTA	27.9 Kd / Kd of best base at the position	–
TTGACGGATTA	2.29 Kd / Kd of best base at the position	–
TTGAGGGTTTA	9.26 Kd / Kd of best base at the position	–
TTGAGGCATTA	267 Kd / Kd of best base at the position	–
TTGATGGATTA	4.9 Kd / Kd of best base at the position	–
TTGGGGGATTA	16.7 Kd / Kd of best base at the position	–
TTGAGGGGTTA	1.22 Kd / Kd of best base at the position	–
TTGAGAGATTA	15.7 Kd / Kd of best base at the position	–
TTTAGGGATTA	4.08 Kd / Kd of best base at the position	–
TTGAGGGAATA	4.25 Kd / Kd of best base at the position	–
TTGAGTGATTA	37.9 Kd / Kd of best base at the position	–
TTGCGGGATTA	12.2 Kd / Kd of best base at the position	–
TTGAGGGACTA	3.27 Kd / Kd of best base at the position	–
TAGAGGGATTA	1.67 Kd / Kd of best base at the position	–
TTGAGGGATAA	1.82 Kd / Kd of best base at the position	–
TTGAGGGATTA	–	~0.2

These sequences were tested against T1, Cad (Drosophila melanogaster, UniProt P09085 273-344) in the same assay as above. Conditions: tags: N-GST (pGEX-6P-1, kept); dsDNA, one strand shown.
T1 sequence: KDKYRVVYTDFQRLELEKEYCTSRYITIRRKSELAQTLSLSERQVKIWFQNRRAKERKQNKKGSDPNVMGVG

Sequence	binding signal
CTCTTTTTATA	4.6 Kd / Kd of best base at the position
CACTCTTTATA	7.2 Kd / Kd of best base at the position
CCCTTTTTATA	1 Kd / Kd of best base at the position
CACTATTTATA	2.8 Kd / Kd of best base at the position
